Measurements reported in PubChem BioAssay (NCATS).
Values without a mark were called inactive. How the calls were made is not given here.

test system: HIV-1 nucleocapsid protein NCp7 (binding to TG oligonucleotide); assay: HIV Nucleocapsid (AID 346); settings: HIV-1 NC / fluorescein-TGTGTGTG probe, fluorescence polarization;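 further: potency is for inhibitors that block NC binding and lower polarization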
Procedure, shortened: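 Reagents dispensed (10 nM TG4xF, 100 nM HIV-1 NC), plates spun, compounds pin-transferred, then incubated 1 hr at room temperature before FP imaging. Buffer: Hepes pH 7.5, 250mM NaCl, 1uM ZnCl2, 100 uM TCEP, 5 mM 2-mercaptoethanol.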
Potency means the concentration at half of the fitted maximal effect.

Row | SMILES | Potency
1 | O=c1c(-c2ccc(Cl)cc2)nc2cncnc2n1Cc1ccc(F)cc1 | > 20 µM
2 | COc1ccc(-n2c(=O)cnc3cnc(Oc4cccc(Cl)c4)nc32)cc1 | > 20 µM
3 | O=C(c1cccc(F)c1)N1CCC2(CC1)CN(c1cccc(-c3ccccc3)c1)C2 | > 20 µM
4 | COc1ccc(C(=O)N2CCC3(CCCN(c4ccccn4)C3)CC2)cc1 | > 20 µM
5 | c1ccc(CNc2nc(-c3cccnc3)nc3ccccc23)cc1 | > 20 µM
6 | CN(C)C(=O)c1ccc(-c2cncnc2NCCc2cnc[nH]2)cc1 | > 20 µM
7 | O=S(=O)(c1ccccc1)N1CCC[C@@]2(CCN(Cc3ccccc3)C2)C1 | > 20 µM
8 | O=C(Nc1ccccc1)N1CCC2(CC1)CCN(C(=O)c1cccc(F)c1)CC2 | > 20 µM
9 | CC(C)CN1CCCC2(CCN(C(=O)c3csnn3)CC2)C1 | > 20 µM
10 | O=C(Oc1ccccc1)N1CCC2(CCCN(c3ncccn3)C2)CC1 | > 20 µM
11 | Cc1cnc(CNc2nc(-c3ccccc3Cl)nc3ccccc23)cn1 | > 20 µM
12 | COc1ccc(C(=O)N2CCC3(CC2)CN(c2cccc(-c4ccccc4)c2)C3)cc1 | > 20 µM
13 | N#Cc1cccc(NC(=O)N2CCCC3(CCN(C(=O)c4ccncc4)CC3)C2)c1 | > 20 µM
14 | COc1ccc(NC(=O)N2CC[C@@]3(CCCN(C(=O)c4c(C)noc4C)C3)C2)cc1 | > 20 µM
15 | O=C(c1ccncc1)N1CCC2(CC1)CCN(c1cccc(-c3ccccc3)c1)CC2 | > 20 µM
16 | CN1CC[C@@]2(CCCN(S(=O)(=O)c3ccccc3)C2)C1 | > 20 µM
17 | CN(C)c1ncc2nc(-c3cccc(C#N)c3)c(=O)n(C)c2n1 | > 20 µM
18 | Cc1nc2cnc(N3CCOCC3)nc2n(C[C@H]2CCCO2)c1=O | > 20 µM
19 | CNc1ncncc1-c1ccccc1C | > 20 µM
20 | c1ccc(-c2cccc(N3CCC4(CCNCC4)CC3)c2)cc1 | > 20 µM

Row | SMILES | Potency
21 | O=C(c1cccc(F)c1)N1CCC2(CC1)CCN(c1ccc(-c3ccccc3)cc1)CC2 | > 20 µM
22 | Clc1ccccc1-c1ccc2ncnc(NCCN3CCOCC3)c2c1 | > 20 µM
23 | CC(=O)N1CCC2(CC1)CN(C(c1ccccc1)c1ccccc1)C2 | > 20 µM
24 | CC(C)NC(=O)N1CCC2(CC1)CCN(C(=O)c1cc(C(F)(F)F)cc(C(F)(F)F)c1)CC2 | > 20 µM
25 | COc1ccc(-c2nc3cnc(N4CCN(C)CC4)nc3n(Cc3cccs3)c2=O)cc1 | > 4 µM
26 | c1ccc2c(-n3ccnc3)nc(-c3ccoc3)nc2c1 | > 20 µM
27 | COc1ncc2nc(-c3ccc(Cl)cc3)c(=O)n(Cc3cccs3)c2n1 | > 20 µM
28 | COc1ccccc1-c1cncnc1NCc1cnc(C)cn1 | > 20 µM
29 | CNc1nc(-c2ccc(C(=O)N(C)C)cc2)nc2ccccc12 | > 20 µM
30 | NC(=O)c1ccccc1-c1nc(-n2ccnc2)c2ccccc2n1 | > 20 µM
31 | COc1ccc2[nH]cc(CCNc3ncnc4ccc(-c5ccccc5C#N)cc34)c2c1 | > 20 µM
32 | Cc1noc(C)c1C(=O)N1CCC[C@@]2(CCN(c3ccccc3)C2)C1 | > 20 µM
33 | COc1ccc2[nH]cc(CCNc3ncncc3-c3ccc(N(C)C)cc3)c2c1 | > 20 µM
34 | COc1cccc(Cn2c(=O)c(C)nc3cnc(Nc4ccccc4)nc32)c1 | > 4 µM
35 | CC(=O)NCCNc1ncncc1-c1ccccc1CN(C)C | > 20 µM
36 | Cc1ccccc1-c1ccc2ncnc(N3CCOCC3)c2c1 | > 20 µM
37 | COc1ccc(CNc2ncnc3ccc(-c4ccccc4OC)cc23)c(OC)c1 | > 20 µM
38 | O=c1c(CCc2ccccc2)nc2cnc(N3CCOCC3)nc2n1C[C@H]1CCCO1 | > 20 µM
39 | O=C(c1cnccn1)N1CCC2(CCN(Cc3ccncc3)CC2)CC1 | > 20 µM
40 | CC(C)CN1CCCC2(CCN(S(=O)(=O)c3ccccc3)CC2)C1 | > 20 µM
